In PubChem BioAssay AID1159580 (chemical genetic matrix, 2015):
Several values for one entry are separate records, joined by “and”; a condition that tells them apart may be missing. Identical values can stand only once. In all, about 5,500 compounds went through this assay and about 2,000 (36%) were called active. Not shown: some 18% with an inconclusive outcome. Cut-off read from the data, not from the text of the source: active = normalized growth mostly below about 0.91 (no sharp cut-off); inconclusive = no clear call, values can overlap the other calls; inactive = mostly above about 0.92. The list shows a part of the results.

Assay: chemical genetic growth profiling, strain panel (AID 1159580);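 note: tested at 20 µM; growth read once vehicle control cultures reached saturation at 30 °C; 1 = growth at the plate median or of vehicle wells; lower values mean less growth of the strain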
Conditions: growth OD

Measured: normalized growth

COc1cc(OC)c2c(=O)cc(-c3ccccc3)oc2c1
active: S. cerevisiae deletion strains, locus YDL074C, strain BRE1, stronger effect = lower value 0.764 | S. cerevisiae deletion strains, locus YDL134C, strain PPH21, stronger effect = lower value 0.886 | S. cerevisiae deletion strains, locus YDL192W, strain arf1, stronger effect = lower value 0.914 | S. cerevisiae deletion strains, locus YDR162C, strain NBP2, stronger effect = lower value 0.752 | S. cerevisiae deletion strains, locus YDR318W, strain mcm21, stronger effect = lower value 0.868 | S. cerevisiae deletion strains, locus YDR502C, strain sam2, stronger effect = lower value 0.907 | S. cerevisiae deletion strains, locus YER167W, strain BCK2, stronger effect = lower value 0.899 | S. cerevisiae deletion strains, locus YGL086W, strain mad1, stronger effect = lower value 0.924 | S. cerevisiae deletion strains, locus YGL248W, strain PDE1, stronger effect = lower value 0.866 | S. cerevisiae deletion strains, locus YGR078C, strain PAC10, stronger effect = lower value 0.805 | S. cerevisiae deletion strains, locus YGR135W, strain pre9, stronger effect = lower value 0.819 | S. cerevisiae deletion strains, locus YGR229C, strain SMI1, stronger effect = lower value 0.664 | S. cerevisiae deletion strains, locus YHR079C, strain IRE1 (second series), stronger effect = lower value 0.895 | S. cerevisiae deletion strains, locus YKR001C, strain vps1, stronger effect = lower value 0.839 | S. cerevisiae deletion strains, locus YLR039C, strain RIC1, stronger effect = lower value 0.644 | S. cerevisiae deletion strains, locus YLR268W, strain sec22, stronger effect = lower value 0.877 | S. cerevisiae deletion strains, locus YLR342W, strain FKS1 (second series), stronger effect = lower value 0.71 | S. cerevisiae deletion strains, locus YLR418C, strain cdc73, stronger effect = lower value 0.685 | S. cerevisiae deletion strains, locus YML032C, strain rad52, stronger effect = lower value 0.757 | S. cerevisiae deletion strains, locus YMR223W, strain ubp8, stronger effect = lower value 0.875 | S. cerevisiae deletion strains, locus YMR263W, strain SAP30, stronger effect = lower value 0.871 | S. cerevisiae deletion strains, locus YNL233W, strain BNI4, stronger effect = lower value 0.846 | S. cerevisiae deletion strains, locus YNL307C, strain MCK1, stronger effect = lower value 0.533 | S. cerevisiae deletion strains, locus YNR052C, strain pop2, stronger effect = lower value 0.902 | S. cerevisiae deletion strains, locus YOL006C, strain TOP1, stronger effect = lower value 0.472 | S. cerevisiae deletion strains, locus YOR184W, strain ser1, stronger effect = lower value 0.792 | S. cerevisiae deletion strains, locus YPR163C, strain tif3, stronger effect = lower value 0.785 | S. cerevisiae deletion strains, strain wtn01, stronger effect = lower value 0.868
0.51 (active) and 0.918 (inactive): S. cerevisiae deletion strains, locus YJL095W, strain BCK1, stronger effect = lower value
0.718 (active) and 0.911 (inactive): S. cerevisiae deletion strains, locus YHR030C, strain SLT2, stronger effect = lower value
inactive: S. cerevisiae deletion strains, locus YAL013W, strain DEP1, stronger effect = lower value 0.912 | S. cerevisiae deletion strains, locus YBR021W, strain FUR4, stronger effect = lower value 0.978 | S. cerevisiae deletion strains, locus YBR229C, strain ROT2, stronger effect = lower value 0.949 | S. cerevisiae deletion strains, locus YCL029C, strain bik1, stronger effect = lower value 0.957 | S. cerevisiae deletion strains, locus YDL035C, strain GPR1, stronger effect = lower value 0.864 | S. cerevisiae deletion strains, locus YDL101C, strain DUN1, stronger effect = lower value 0.925 | S. cerevisiae deletion strains, locus YDL185W, strain tfp1, stronger effect = lower value 0.951 | S. cerevisiae deletion strains, locus YDR101C, strain arx1, stronger effect = lower value 0.936 | S. cerevisiae deletion strains, locus YDR150W, strain NUM1, stronger effect = lower value 0.949 | S. cerevisiae deletion strains, locus YDR388W, stronger effect = lower value 0.951 | S. cerevisiae deletion strains, locus YEL061C, strain CIN8, stronger effect = lower value 0.941 | S. cerevisiae deletion strains, locus YER110C, stronger effect = lower value 0.914 | S. cerevisiae deletion strains, locus YER155C, strain BEM2, stronger effect = lower value 0.951 | S. cerevisiae deletion strains, locus YGL078C, strain dbp3, stronger effect = lower value 0.961 | S. cerevisiae deletion strains, locus YGR252W, strain gcn5, stronger effect = lower value 0.793 | S. cerevisiae deletion strains, locus YHR079C, strain IRE1, stronger effect = lower value 0.925 | S. cerevisiae deletion strains, locus YHR094C, strain hxt1, stronger effect = lower value 0.96 | S. cerevisiae deletion strains, locus YHR129C, strain ARP1, stronger effect = lower value 0.934 | S. cerevisiae deletion strains, locus YHR200W, strain rpn10, stronger effect = lower value 0.929 | S. cerevisiae deletion strains, locus YIL066C, strain RNR3, stronger effect = lower value 0.912 | S. cerevisiae deletion strains, locus YIL073C, strain SPO22, stronger effect = lower value 0.844 | S. cerevisiae deletion strains, locus YIL125W, strain kgd1, stronger effect = lower value 0.975 | S. cerevisiae deletion strains, locus YIR030C, strain dcg1, stronger effect = lower value 0.95 | S. cerevisiae deletion strains, locus YJL134W, strain LCB3, stronger effect = lower value 0.948 | S. cerevisiae deletion strains, locus YJL168C, strain set2, stronger effect = lower value 0.944 | S. cerevisiae deletion strains, locus YJL187C, strain SWE1 (second series), stronger effect = lower value 0.879 | S. cerevisiae deletion strains, locus YJR043C, strain POL32, stronger effect = lower value 0.894 | S. cerevisiae deletion strains, locus YJR066W, strain TOR1, stronger effect = lower value 0.872 | S. cerevisiae deletion strains, locus YJR075W, strain HOC1, stronger effect = lower value 0.884 | S. cerevisiae deletion strains, locus YKL009W, strain mrt4, stronger effect = lower value 0.906 | S. cerevisiae deletion strains, locus YKL068W, stronger effect = lower value 0.967 | S. cerevisiae deletion strains, locus YKL085W, strain MDH1 (second series), stronger effect = lower value 0.963 | S. cerevisiae deletion strains, locus YKL085W, strain MDH1, stronger effect = lower value 0.963 | S. cerevisiae deletion strains, locus YKL190W, strain CNB1, stronger effect = lower value 0.948 | S. cerevisiae deletion strains, locus YLR058C, strain SHM2, stronger effect = lower value 0.913 | S. cerevisiae deletion strains, locus YLR102C, strain apc9, stronger effect = lower value 0.958 | S. cerevisiae deletion strains, locus YLR113W, strain HOG1, stronger effect = lower value 0.952 | S. cerevisiae deletion strains, locus YLR262C, strain YPT6, stronger effect = lower value 0.652 | S. cerevisiae deletion strains, locus YLR330W, strain CHS5, stronger effect = lower value 0.929 | S. cerevisiae deletion strains, locus YLR371W, strain rom2, stronger effect = lower value 0.959 | S. cerevisiae deletion strains, locus YML016C, strain PPZ1, stronger effect = lower value 0.929 | S. cerevisiae deletion strains, locus YML124C, strain tub3, stronger effect = lower value 0.952 | S. cerevisiae deletion strains, locus YMR078C, strain ctf18, stronger effect = lower value 0.912 | S. cerevisiae deletion strains, locus YMR307W, strain GAS1, stronger effect = lower value 0.625 | S. cerevisiae deletion strains, locus YNL067W, strain RPL9B, stronger effect = lower value 0.889 | S. cerevisiae deletion strains, locus YNL128W, strain TEP1, stronger effect = lower value 0.939 | S. cerevisiae deletion strains, locus YNL153C, strain GIM3, stronger effect = lower value 0.924 | S. cerevisiae deletion strains, locus YNL183C, strain NPR1, stronger effect = lower value 0.88 | S. cerevisiae deletion strains, locus YNL250W, strain rad50, stronger effect = lower value 0.923 | S. cerevisiae deletion strains, locus YNL271C, strain bni1, stronger effect = lower value 0.943 | S. cerevisiae deletion strains, locus YNL298W, strain CLA4, stronger effect = lower value 0.941 | S. cerevisiae deletion strains, locus YNL322C, strain KRE1, stronger effect = lower value 0.946 | S. cerevisiae deletion strains, locus YOL012C, strain htz1 0.858 | S. cerevisiae deletion strains, locus YOL147C, strain pex11, stronger effect = lower value 0.944 | S. cerevisiae deletion strains, locus YOR061W, strain CKA2, stronger effect = lower value 0.941 | S. cerevisiae deletion strains, locus YOR069W, strain VPS5, stronger effect = lower value 0.95 | S. cerevisiae deletion strains, locus YOR136W, strain idh2, stronger effect = lower value 0.965 | S. cerevisiae deletion strains, locus YOR144C, strain elg1, stronger effect = lower value 0.949 | S. cerevisiae deletion strains, locus YOR231W, strain MKK1, stronger effect = lower value 0.925 | S. cerevisiae deletion strains, locus YOR316C, strain cot1, stronger effect = lower value 0.943 | S. cerevisiae deletion strains, locus YPL055C, strain LGE1, stronger effect = lower value 0.83 | S. cerevisiae deletion strains, locus YPL241C, strain CIN2, stronger effect = lower value 0.946 | S. cerevisiae deletion strains, locus YPL256C, strain CLN2, stronger effect = lower value 0.911 | S. cerevisiae deletion strains, locus YPR119W, strain clb2, stronger effect = lower value 0.945 | S. cerevisiae deletion strains, locus YPR141C, strain kar3, stronger effect = lower value 0.967 | S. cerevisiae deletion strains, locus YPR167C, strain met16, stronger effect = lower value 0.951 | S. cerevisiae strains, strain wild type, stronger effect = lower value 0.905
